# MBNL1-CUG inh – blocks human MBNL1 binding to CUG repeat RNA. Q9NR56. TR-FRET MBNL1-His/biotin-(CUG)12 binding, 665/545 ratio. Potency, µM (top dose mostly 57.5 µM), for inactives: at the highest dose activity change, negative = inhibition, most hits filed as inhibitors. 280,000 compounds, 0.036% hits; active = well fitted inhibition curve with a large enough effect in the signal ratio, with a control signal flat, not every such curve was filed as active; inconclusive = small, poorly fitted or top-dose-only effect, or effect the other way, or a change in a side signal; inactive = no such curve, though single readings can be large or run the other way; the % refers to the signal ratio; note: potency is the fitted concentration of half-maximal effect; % is set by controls: 0 for no effect and ±100 for the full control effect
#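 Compound titration spanned 92 nM–58 uM against the MBNL1-His/biotin-(CUG)12 complex. After 60 min at room temperature with 5 nM streptavidin-XL665 and 0.055 ng/ul terbium anti-His, ratiometric 665/545 nm emission (Ex 340 nm) normalized to controls.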
# CBFb-RUNX1 inh – blocks binding between human CBF-beta and RUNX1. Q01196+Q13951. AlphaScreen CBFb-His/RUNX1-biotin binding, biochemical. Potency, µM (titrated, usually from 59.8 µM), for inactives: at the top dose activity, negative = inhibition, actives largely listed as inhibitors. 230,000 tested, under 10 active. AID 1477; note: % of control where 0% means no effect
#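 Inhibition was taken as any reduction in AlphaScreen signal from the CBF-beta–RUNX1 pair (His and biotin tags, 30 nM each), measured after compound (15 min) and bead (90 min) incubations at room temperature.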
# VDR inh – blocks the human vitamin D receptor | P11473 | VDR-SRC2-3 peptide fluorescence polarization, 2 h | Potency, µM, without a hit: max response, negative = inhibition, usual class: inhibitors | 400,000 compounds, 0.93% hits; note: potency is the fitted concentration of half-maximal effect; % is set by controls: 0 for no effect and ±100 for the full control effect
# Target sequence (P11473 whole entry, looked up): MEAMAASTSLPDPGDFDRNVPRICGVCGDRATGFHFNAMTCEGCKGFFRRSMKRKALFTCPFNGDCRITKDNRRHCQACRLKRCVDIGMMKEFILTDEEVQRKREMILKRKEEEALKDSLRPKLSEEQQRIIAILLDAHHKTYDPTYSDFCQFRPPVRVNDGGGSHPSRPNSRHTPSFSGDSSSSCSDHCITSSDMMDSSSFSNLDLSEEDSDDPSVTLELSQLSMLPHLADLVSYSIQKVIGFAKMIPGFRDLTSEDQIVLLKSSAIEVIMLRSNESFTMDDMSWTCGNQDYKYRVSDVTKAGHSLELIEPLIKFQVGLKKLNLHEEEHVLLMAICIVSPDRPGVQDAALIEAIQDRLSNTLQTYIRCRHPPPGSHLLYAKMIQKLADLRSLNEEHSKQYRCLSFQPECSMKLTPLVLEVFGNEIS
#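 FP read-out; VDR + SRC2-3 coactivator peptide; 23 nl compound by pintool; 2 h RT incubation; reagents held at 4 deg C, protected from light.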
# KCNH2 3.1 block – inhibitors of human KCNH2 3.1 potassium channel isoform. U2OS KCNH2 3.1, thallium flux FluxOr; stronger effect = lower value. activity change, % (tested at about 1.8 µM). 340,000 compounds, 0.95% hits;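 active = maximum activity change below -70%; inconclusive = maximum activity change from -70% to -50%; inactive = maximum activity change above -50%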;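 note: thallium influx rate constant from kinetic fluorescence after stimulation buffer; % is set by controls: 0 for no effect and ±100 for the full control effect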
#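 We transduce U2OS cells with the mutant 3.1 virus, culture them overnight, load FluxOr with Red40 quencher for 45 min, then add stimulation buffer and read kinetically for 2 min to derive a normalized rate constant.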
# hERG WT inh – inhibitors of human wildtype KCNH2 potassium channel; U2OS, BacMam KCNH2, thallium flux FluxOr; stronger effect = lower value; AID 720551; 340,000 compounds, 0.37% hits; activity change, % at 1.84 µM;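 active = maximum activity change below -70%; inconclusive = maximum activity change between -70% and -50%; inactive = maximum activity change above -50%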; note: % is set by controls: 0 for no effect and ±100 for the full control effect
#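 U2OS cells transduced with wild-type KCNH2 virus are loaded with FluxOr dye for 45 min, and thallium flux is measured in kinetic reads before and after stimulation buffer. Rate constants are normalized to DMSO controls.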
# PLK1 PBD inh – inhibitors of human PLK1 polo-box domain binding. P53350. Potency, µM, for the others: max response, negative = inhibition, usual class: inhibitors. 360,000 compounds, 2.8% hits. AID 720504. Plk1 PBD binding of FITC phosphopeptide, fluorescence polarization; note: potency is the fitted concentration of half-maximal effect; series mostly up to about 57 µM; % is set by controls: 0 for no effect and ±100 for the full control effect; nearly all actives have a fitted effect of over 65% in size
# USP1-UAF1 confirm – USP1-UAF1 deubiquitinase inhibition validated. Potency, µM (doses to about 56.8 µM), for inactives: at the top dose activity change, negative = inhibition, hits mostly inhibitors. Ub-Rhodamine cleavage, fluorescence kinetic read. shares compounds with VDR inh. 50 compounds, 50% hits. AID 540327
# VDR confirm – inhibits human vitamin D receptor, primary hit validation; shares compounds with VDR inh; 840 compounds, 89% hits; Potency, µM, most hits filed as inhibitors; VDR-coactivator inhibition assay, qHTS confirmation; note: potency is the fitted concentration of half-maximal effect
# VDR FP fluor – blocks human VDR-coactivator binding in fluorescein assay. shares compounds with VDR inh. VDR-coactivator binding, fluorescein fluorescence polarization. Potency, µM (series often up to 57.1 µM), inactives show at the top dose activity change, negative = inhibition, most hits filed as inhibitors. 840 compounds, 48% hits. AID 602200; note: potency is the fitted concentration of half-maximal effect
# VDR bla – inhibits human VDR in beta-lactamase reporter cells; 840 compounds, 23% hits; shares compounds with VDR inh; VDR beta-lactamase reporter cells, FRET ratio; cells co-treated with VDR agonist LG190178; Potency, µM (doses to about 46.1 µM), inactives show top-dose activity change, negative = inhibition, hits mostly inhibitors; note: potency is the fitted concentration of half-maximal effect; % is set by controls: 0 for no effect and ±100 for the full control effect
# VDR viability – cell toxicity, VDR inhibitor hit counter-screen; shares compounds with VDR inh; cytotoxicity counter-screen, cell viability, qHTS; Potency, µM (top dose mostly 48.3 µM), for the others: at the top dose activity change, negative = cytotoxicity, usual class: cytotoxic; 840 compounds, 18% hits;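 note: potency is the fitted concentration of half-maximal effect; plate controls were DMSO for no effect and high-concentration cycloheximide for full effect; nearly all actives have a fitted effect of over 75% in size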
# The depositor's hits bear a star; ? = inconclusive; / = no result shown. An excerpt weighted towards active compounds, which were near 3.8% of everything screened. Unless noted, calls come from the whole dose curve; as a rule, active = well fitted curve in the direction sought with a large enough effect; inconclusive = small, poorly fitted or top-dose-only effect, or another doubt; inactive = no such curve, though single readings can be large; an effect the other way counts as inactive or inconclusive.
SMILES,MBNL1-CUG inh,CBFb-RUNX1 inh,VDR inh,KCNH2 3.1 block,hERG WT inh,PLK1 PBD inh,VDR confirm,VDR FP fluor,VDR bla,VDR viability,others
COc1cc(/C=C2\C(=O)N(CCC#N)N=C2C)c(Br)cc1OC(C)C,-7%,-2%,?,4,-1,1.7µM*,8.4*,?,19%,18%,
CCOC(=O)c1ccccc1NC(=O)COc1ccccc1-c1nnc(-c2ccccc2)o1,/,/,7%,/,/,/,/,/,/,/,
CCOc1ccc(C(=O)CCN2CCCCCC2)cc1,-2%,-2%,25µM*,/,15,11µM*,27*,?,?,?,
O=C1c2cccnc2C(=O)N1CO,28%,-2%,6%,2,-1,1%,/,/,/,/,
CN(C)S(=O)(=O)c1ccc2c(c1)/C(=C/c1cc3c([nH]1)CCCC3)C(=O)N2,/,-9%,-19%,-7,0,3%,/,/,/,/,USP1-UAF1 confirm=47µM*
Cc1ccc(CNC(=O)C2CCN(C(=O)N3CC(C)Oc4ccc(Cl)cc43)CC2)cc1 (stereo unspecified),/,/,-6%,/,/,/,/,/,/,/,
CC(C)CCNC(=O)C12CN(Cc3ccccc3)CC1C(c1ccc([N+](=O)[O-])cc1)=NO2 (stereo unspecified),?,1%,-10%,-107*,-46,-5%,/,/,/,/,
CS(=O)(=O)c1nc(-c2ccc(F)cc2)cc(C(F)(F)F)n1,4%,3%,7.9µM*,/,-17,24µM*,19*,?,?,?,
O=C(NC1(O)C(=O)c2ccccc2C1=O)c1c(Cl)cccc1Cl,?,1%,?,17,0,-27%,4*,4µM*,7%,-4%,
CN=C(c1ccc(C)cc1)n1c(=S)nc(-c2ccc(C)cc2)n(C)c1=S,-1%,3%,6%,2,2,-9%,/,/,/,/,
O=S(=O)(/N=C(/Sc1ccc(Cl)cc1)c1ccccc1)c1ccccc1,/,/,35µM*,/,/,/,3.5*,11µM*,0%,11%,
c1ccc(Cc2nn3c(COc4ccccc4)nnc3s2)cc1,-3%,0%,79µM*,1,11,4.2µM*,24*,?,11%,28%,
CCCCc1ccc(NC(=O)c2ccc3c(c2)CCN3S(=O)(=O)c2ccccc2)cc1,/,/,0%,/,/,/,/,/,/,/,
CC(=O)Nc1cccc(C(=O)/C=C/c2ccc(C)cc2)c1,-7%,-3%,25µM*,2,1,-20%,21*,?,?,?,
Cc1nc2nc(NCc3ccc(Cl)cc3)[nH]n2c(=O)c1Cc1ccccc1,/,/,9%,/,/,/,/,/,/,/,
Cn1c(N2CCN(C(=O)Nc3ccc(F)cc3)CC2)nc2ccccc21,?,7%,5%,-12,28,-4%,/,/,/,/,
O=C(CSc1nc2ccccc2c(=O)n1CCCN1CCOCC1)Nc1ccc(F)c(Cl)c1,/,/,-2%,-28,7,5%,/,/,/,/,

# High-throughput results (PubChem)
